This is a sample that favours compounds with a hit; in the whole collection about 3.8% have one here.
PfHsp90 yeast 2 = reduces growth (ATP signal) of yeast expressing P. falciparum Hsp90; S. cerevisiae expressing PfHsp90, BacTiter-Glo ATP, 48 h; yeast lacking PDR1 and PDR3 efflux regulators; inhibition, % at 9.4 µM; 310,000 compounds, 0.32% hits;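 active means every replicate shows inhibition above about 80%, whatever the replicate mean, limit read from the data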;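 further: 0% = DMSO neutral controls and 100% = 20 µM radicicol positive controls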
TIM10 inh = TIM10 yeast growth inhibition; S. cerevisiae TIM10 strain growth, BacTiter-Glo luminescence, 24 h; inhibition, % at 10 µM; 330,000 compounds, 1.4% hits; AID 463195;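 active means inhibition of 40% or more at the single tested concentration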;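 further: wild-type TIM10 isogenic control strain grown at permissive 25 °C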
tim10-1 inh = growth inhibitors of tim10-1 mutant yeast. S. cerevisiae tim10-1 ts strain growth, BacTiter-Glo, 24 h. 330,000 compounds, 2.2% hits. inhibition, % at 20 µM;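 active means inhibition of at least 40%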;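 further: mutant grown at 25 °C; 0% = DMSO wells with yeast and 100% = wells holding no yeast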
B2AR ag = human beta-2 adrenergic receptor agonism by FAP; P07550; Am2.2-beta2AR cells, FAP receptor internalization, flow cytometry; response, % (concentration not given with the values); 340,000 compounds, 0.43% hits; AID 504454;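 active means response above a set limit, near 3 SD of response in nonfluorescent compounds, cut at about 42% in these data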
Target sequence (P07550 whole entry, looked up): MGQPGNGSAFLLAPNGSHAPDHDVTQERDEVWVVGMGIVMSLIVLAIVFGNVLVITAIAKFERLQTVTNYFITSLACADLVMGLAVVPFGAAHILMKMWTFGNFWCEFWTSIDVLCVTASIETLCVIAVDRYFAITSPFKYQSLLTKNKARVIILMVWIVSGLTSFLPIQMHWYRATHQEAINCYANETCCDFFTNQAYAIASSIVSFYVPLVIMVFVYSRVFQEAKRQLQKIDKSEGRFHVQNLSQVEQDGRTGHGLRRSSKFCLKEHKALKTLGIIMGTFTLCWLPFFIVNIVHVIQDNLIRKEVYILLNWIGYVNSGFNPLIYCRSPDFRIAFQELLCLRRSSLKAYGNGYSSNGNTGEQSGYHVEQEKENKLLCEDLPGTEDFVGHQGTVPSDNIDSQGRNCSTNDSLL
tim23-1 inh = tim23-1 yeast growth inhibition; inhibition, % at 20 µM; AID 463212; 330,000 compounds, 1.3% hits; S. cerevisiae tim23-1 growth, BacTiter-Glo luminescence, 24 h;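 active means growth inhibition of the mutant yeast at or above 50%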;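 further: temperature-sensitive mutant grown at 25 °C; plate controls were DMSO-treated mutant yeast for no effect and medium wells lacking yeast for full effect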
tim23-1 conf = confirmation of tim23-1 mutant yeast growth inhibitors; shares compounds with tim23-1 inh; S. cerevisiae tim23-1 growth, BacTiter-Glo luminescence, 24 h; inhibition, % at 20 µM; 4,400 compounds, 83% hits;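 active means inhibition above about 39% in either of two replicate wells at 20 µM, limit read from the data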;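 further: temperature-sensitive tim23-1 mutant grown at 25 °C; 0% = DMSO wells with yeast and 100% = medium wells without yeast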
Starred values were filed as active, the others as inactive; . = not tested or not shown; + = active, no number.

SMILES	PfHsp90 yeast 2	TIM10 inh	tim10-1 inh	B2AR ag	tim23-1 inh	tim23-1 conf
C#CCOCCOCCOCCNc1nc(N2CCN(C(=O)CCCCCCCCCCNC(=O)Cn3cc(CCCCCN)nn3)CC2)nc(N2CCN(C(=O)CCCCCCCCCCNC(=O)[C@H](CO)n3cc(CCCCCN)nn3)CC2)n1	11	11	34	22	53*	45*
COC(C(=O)N/N=C(\C)c1ccc(C(C)(C)C)cc1)c1ccccc1 (centres undefined)	0	13	6	6	23	.
CCOC(=O)c1c(CCl)nc2ccccc2c1C	-1	6	20	-3	23	.
NC(=NC1CCCCC1)c1ccc([N+](=O)[O-])cc1	-12	17	10	1	17	.
CCCCNC(=O)O[C@@H]1C[C@H]2CCCC(=O)N3CC[C@@H](C1)[C@@H]23	-16	15	17	-5	16	.
Cc1cccc(-c2n[nH]c(=S)n2/N=C/c2cccs2)c1	.	33	10	1	51*	43*
Cc1ccc(S(=O)(=O)c2nc(Nc3ccccc3)sc2Cl)cc1	.	.	.	-7	.	.
O=C(NC(c1ccccc1)c1cc(Cl)c2cccnc2c1O)c1cccnc1 (centres undefined)	.	-17	36	.	70*	80*
O=C1/C(=C/c2cccs2)COc2ccccc21	-5	33	28	9	58*	58*
O=C(OCC(=O)N(CCc1ccccc1)Cc1ccccc1)c1ccc(F)c(S(=O)(=O)N2CCOCC2)c1	-15	.	.	4	.	.
COc1ccc2c(c1)[C@H]1[C@H](CO2)[C@H](c2ccccc2)[C@]2(C)C(=O)Nc3ccc(C)cc3C(=O)N12	+	12	21	4	51*	43*
O=C1OC(c2ccccc2)(c2cc(Br)ccc2O)c2ccccc21 (centres undefined)	-115	.	.	15	.	.
CCCCOc1ccc(C(=O)N2CCN(c3ccc(N4CCOCC4)nn3)CC2)cc1	-15	4	17	4	14	.
Cc1ccc2nc(-c3ccc(NC(=S)NC4CC(C)(C)NC(C)(C)C4)cc3)sc2c1	21	29	25	13	70*	67*
CCc1nnc(NC(=O)CN2CCN(c3nc(-c4ccccc4)cs3)CC2)s1	3	31	37	-9	50*	41*
N#C/C(=C\c1ccc(OCc2cccc(C(=O)O)c2)cc1)C(=O)NCc1ccco1	23	5	26	11	21	.
Cc1ccccc1-c1ocnc1C(=O)Nc1ccccc1NC(=O)c1ccccn1	-24	35	34	-10	50*	49*
CN(c1ccccc1)S(=O)(=O)c1ccc(NC(=O)c2ccco2)cc1	0	28	33	-15	44	.
O=C(NC1CCCCC1)C(c1ccncc1)N(Cc1ccccc1)C(=O)c1ccc(-c2ccccc2)[nH]1 (centres undefined)	-44	-5	2	-3	3	.
CCCCn1cnc2c(SCc3ccccc3F)nc(N)nc21	.	.	.	-10	.	.
COc1ccc2cc3cc(C(=O)N4CCCCC4C)oc3nc2c1 (centres undefined)	4	24	25	8	50*	59*
COCCCN(C(=S)Nc1cc(Cl)cc(Cl)c1)C(C)c1ccccn1 (centres undefined)	2	25	27	-1	63*	53*
O=C(NCc1ccncc1)c1cn(-c2ccccc2)nc1-c1cccnc1	-6	18	14	-10	-5	.
CN1CCN(C(c2ccc(Br)cc2)c2cc(Cl)c3cccnc3c2O)CC1 (centres undefined)	107*	36	22	38	66*	77*
COc1ccc(NC(=O)CSc2ncccn2)cc1S(=O)(=O)N1CCCCC1	9	-2	-5	-3	3	.
SMILES	PfHsp90 yeast 2	TIM10 inh	tim10-1 inh	B2AR ag	tim23-1 inh	tim23-1 conf
Nc1nc2ccccc2n1/N=C/c1ccc(-c2ccccc2)o1	12	38	14	10	55*	18
N#C/C(=C\c1ccc(Cl)cc1)C(=O)Nc1cccnc1	27	9	20	5	65*	68*
CC(=O)Nc1ccc(S(=O)(=O)N2CCN(C(=O)c3ncoc3-c3ccc(F)cc3)CC2)cc1	11	-16	-2	.	-3	.
COc1ccc(S(=O)(=O)N2CCN(Cc3cccc(OC)c3)CC2)cc1	10	21	25	11	55*	43*
CC(=O)c1c(N2CCN(c3cccc(Cl)c3)CC2)nc(=S)n(-c2ccccc2)c1C	5	10	10	11	7	.
CCOc1nc(Nc2ccc(OC)c(Cl)c2)nc(N2CCN(c3ccc(OC)cc3)CC2)n1	-37	1	11	6	14	.
CCN(CC)C(=O)C(=O)N/N=C/c1ccc(C(=O)OC)cc1	-4	7	11	-2	6	.
N/C(=N\OC(=O)CCC1CCCC1)c1ccccn1	1	27	20	9	30	.
Cc1cc(=O)oc2cc(OCC(=O)NC3CCN(Cc4ccccc4)CC3)c(Cl)cc12	15	17	9	-1	7	.
COc1ccc(C(C(=O)NC2CCCCC2)N(C(=O)CCl)c2ccc(OC)cc2)cc1 (centres undefined)	-5	13	36	32	17	.
CC(C)=CCc1cc(-c2oc3cc(O)cc(O)c3c(=O)c2O)ccc1O	.	-34	8	-8	51*	51*
CSc1ccccc1NC(=S)NC1CCCCC1	-10	-35	29	4	25	.
Cc1cc(=O)nc2c3ccccc3n(C(C)C(=O)NCCN3CCOCC3)n12 (centres undefined)	1	-7	17	3	11	.
Cc1cccc2c1N(CCCOc1ccccc1)C(=O)C2=O	-1	26	23	7	59*	56*
COc1ccc(OC)c(-c2csc(NC(=O)Cc3ccccc3F)n2)c1	-31	13	15	1	51*	46*
COc1ccc(-c2cn3cccc(C)c3n2)cc1F	3	9	-4	4	0	.
CC1CCc2c(c3ccccc3n2C(=O)CCl)C1 (centres undefined)	10	31	39	22	69*	56*
O=C(CSc1nc2ccccc2[nH]1)Nc1nc(-c2cccc(Br)c2)cs1	4	21	3	12	31	.
CN(C)C(CNC(=O)c1cccc(S(=O)(=O)Nc2ccccc2Cl)c1)c1ccccc1 (centres undefined)	-27	.	.	1	.	.
O=C(/C=C/N1CCOCC1)c1ccc(-c2ccccc2)cc1	106*	36	1	1	52*	25
COc1ccc(/C=C/c2ccc3ccccc3[n+]2C)cc1OC	7	8	14	-23	3	.
CC(C)CC(=O)NC(c1cccs1)c1ccc2cccnc2c1O (centres undefined)	104*	-43	33	7	52*	65*
CCC(=O)NC(C)c1cc(Cl)c2cccnc2c1O (centres undefined)	-14	9	31	-4	55*	58*
COc1cc(OC)c(NC2c3ccccc3C(=O)N2c2cc(C)ccn2)cc1Cl (centres undefined)	18	12	13	0	52*	42*
CCOC(=O)C1CCN(C(=O)c2cc3cc4ccc(C)cc4nc3o2)CC1	6	21	16	1	58*	59*
COc1cccc2sc3cc(C#Cc4ccccn4)ccc3c(=O)c12	-29	29	3	-5	47	.
C#CCOCCOCCOCCNc1nc(N2CCN(C(=O)CCCCCCCCCCNC(=O)Cn3cc(C[C@@H](C)O)nn3)CC2)nc(N2CCN(C(=O)CCCCCCCCCCNC(=O)[C@H](CCCCN)n3cc(C[C@@H](C)CC)nn3)CC2)n1	9	7	34	40	54*	56*
